From PubChem BioAssay (NCATS)
Values joined by “and” are separate entries in the source; they are usually repeats but may differ in a detail not shown here. Identical values can stand only once. Results filed as inconclusive are left out. Unmarked numbers belong to inactive results. Active and inactive are the calls of the source. The call rests on the fitted dose curve; in most records, active means well fitted activation curve with a large enough effect; inconclusive means small, poorly fitted or top-dose-only effect; inactive means no such curve, though single readings can be large or run the other way.

target: Cellular tumor antigen p53 (Homo sapiens) (UniProt P04637); test: Primary qHTS for small molecule compounds that upregulate eGFP-tagged delta133p53alpha (in N-terminal) cells. (AID 2060322); details: NCI-H358 eGFP-delta133p53alpha fluorescence, 24 h; activation: stronger effect = higher value; further: nearly all actives have a fitted effect of over 75% in size;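 on activation: cells pre-induced with doxycycline then dosed without doxycycline; series mostly up to about 56 µM; 0% = DMSO vehicle and 100% = reference activator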
Sequence (P04637 whole entry, looked up): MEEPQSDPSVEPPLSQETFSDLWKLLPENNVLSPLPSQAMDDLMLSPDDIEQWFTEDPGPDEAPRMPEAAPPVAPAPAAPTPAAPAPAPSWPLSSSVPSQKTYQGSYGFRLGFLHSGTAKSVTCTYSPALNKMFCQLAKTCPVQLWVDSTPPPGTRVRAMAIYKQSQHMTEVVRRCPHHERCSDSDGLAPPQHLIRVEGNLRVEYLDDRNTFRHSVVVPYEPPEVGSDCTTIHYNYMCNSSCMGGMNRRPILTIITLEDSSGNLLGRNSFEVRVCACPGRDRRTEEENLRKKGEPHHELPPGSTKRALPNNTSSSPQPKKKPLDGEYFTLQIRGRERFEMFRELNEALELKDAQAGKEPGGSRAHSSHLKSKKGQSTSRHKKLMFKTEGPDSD
Summary of the method: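 NCI-H358 cells pre-induced 24 h with 10 ng/ml doxycycline for eGFP-delta133p53alpha, plated dox-free and exposed 24 h at 37C to titrated compounds. Fixed, Hoechst-stained; gated GFP peak intensity by laser scanning cytometry, normalized to DMSO (0%) and 57.5 uM 5-azacytidine (100%).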
Potency means the concentration at half of the fitted maximal effect.

First: CCC1(c2cnc[nH]2)Cc2ccccc2C1
Second: CCC(C(=O)O)c1ccc(N2Cc3ccccc3C2=O)cc1 (stereo not given)
The activation of the first is lower: -7.53% for the first, 18.6% for the second.

First: NCC(=O)CCC(=O)O
Second: NC(=O)N[C@@H](CCC(=O)O)C(=O)O
The activation of the first is lower: -14.1% for the first, -5.02% for the second.

First: Cc1cccc(C)c1NC(=O)c1ccccc1C(=O)O
Second: O=C(O)COC(=O)Cc1ccccc1Nc1c(Cl)cccc1Cl
The activation of the first is higher: 28.5% for the first, 5.08% for the second.

Compared with `O=C(O)[C@@H](O)[C@H](O)[C@H](O)[C@@H](O)C(=O)O`, `OCC(CO)N[C@H]1C[C@](O)(CO)[C@@H](O)[C@H](O)[C@H]1O` is lower in activation: -1.67% for the first, -11.7% for the second.

`CN(C)CCOC(c1ccc(Cl)cc1)c1ccccn1` (stereo not given) and `Cc1[nH]cnc1-c1ccc(Cl)cc1` are the same in activation: 15.3% for the first, 15.3% for the second.

Going from `CCN1CCCC1=O` to `O=c1[nH]c(=O)n([C@H]2C[C@@H](O)[C@@H](CO)O2)cc1I`, the activation falls from 10.7% to 6.89%.

First: Nc1ccc(S(=O)(=O)NC(=O)c2ccccc2)cc1
Second: COc1cc(NS(=O)(=O)c2ccc(N)cc2)ncn1
The activation of the first is higher: 5.08% for the first, -5.86% for the second.

First: FC1(F)C(F)(F)C(F)(F)C2(F)C(F)(F)C(F)(F)C(F)(F)C(F)(F)C2(F)C1(F)F (stereo not given)
Second: C[C@H]1C[C@@H]2[C@@H]([C@@H](O)C[C@@]3(C)[C@H]2CC[C@]3(O)C(=O)CO)[C@@]2(C)C=CC(=O)C=C12
The activation of the first is higher: -7.34% for the first, -16.2% for the second.

Going from `Nc1ccc(C(=O)O)c(O)c1` to `O=Cc1ccc(O)c(O)c1O`, the activation falls from 20.9% to -4.18%.

First: CNC(=O)c1ccccc1Sc1ccc2c(C=Cc3ccccn3)n[nH]c2c1
Second: O=C(O)c1ccc(-c2cc3cccnc3c(-c3ccc4nonc4c3)n2)cc1
The activation of the first is lower: -28.7% for the first, 3.89% for the second.

First: Oc1cccc(O)c1
Second: OCc1ccc(Cl)cc1Cl
The activation of the first is lower: -16.4% for the first, -7.53% for the second.

Going from `CCOC(=O)c1cccnc1` to `CCCCC(CC)COC(=O)c1ccc(N(C)C)cc1` (stereo not given), the activation rises from -9.6% to 0.837%.

Going from `C=CC[N+]1([C@H]2C[C@H]3[C@@H]4CC[C@H]5C[C@H](O)[C@@H](N6CCOCC6)C[C@]5(C)[C@@H]4CC[C@]3(C)[C@H]2OC(C)=O)CCCC1` to `CNC(=O)c1cccc(-c2ccc3c(N4CCOC[C@H]4C)nc(N4CCOC[C@H]4C)nc3n2)c1`, the activation rises from 4.45% to 19.5%.

Compared with `c1ccc2sc(SN3CCOCC3)nc2c1`, `CNCCc1ccccn1` is lower in activation: 8.37% for the first, 5.02% for the second.

Going from `OCC(O)CS` (stereo not given) to `Cc1cn([C@@H]2O[C@H](CO)[C@@H](O)[C@H]2F)c(=O)[nH]c1=O`, the activation rises from -8.47% to 5.67%.

First: O=C(CCCl)NCCc1ccccc1
Second: CC(C)NCCCC1(C(N)=O)c2ccccc2-c2ccccc21
The activation of the first is lower: -4.18% for the first, 4.18% for the second.

Compared with `CC(=O)CC/C=C(\C)CC/C=C(\C)CC/C=C(\C)CCC=C(C)C`, `CC=CCC(C)C(O)C1C(=O)NC(CC)C(=O)N(C)CC(=O)N(C)C(CC(C)C)C(=O)NC(C(C)C)C(=O)N(C)C(CC(C)C)C(=O)NC(C)C(=O)NC(C)C(=O)N(C)C(CC(C)C)C(=O)N(C)C(CC(C)C)C(=O)N(C)C(C(C)C)C(=O)N1C` (stereo not given) is higher in activation: -15.3% for the first, -6.27% for the second.

First: NC(=O)NC1N=C([O][Al])NC1=O (stereo not given)
Second: CCCSc1ccc2nc(NC(=O)OC)[nH]c2c1
The activation of the first is higher: 8.47% for the first, 6.69% for the second.

`CC(C)(C)[N+]([O-])=Cc1ccc(S(=O)(=O)O)cc1S(=O)(=O)O` was tested, and the activation was -9.61%.

For `CO[C@@H]1C(N(C)C(=O)c2ccccc2)C[C@H]2O[C@]1(C)n1c3ccccc3c3c4c(c5c6ccccc6n2c5c31)C(=O)NC4=O` (stereo not given in full), the Potency was 9.68 µM (active).
`CN1CC[C@H](c2c(O)cc(O)c3c(=O)cc(-c4ccccc4Cl)oc23)[C@H](O)C1` was tested, and the Potency was 0.11 µM (active).

In the case of `CCn1cc(C(=O)O)c(=O)c2cc(F)c(N3CCNCC3)nc21`, the activation is reported as -2.51% and 26.4%.
